Source: PubChem BioAssay AID1347432 (National Center for Advancing Translational Sciences (NCATS), 2020)
Active and inactive are the calls of the source. Where a call stands in place of a potency, no number is given. The call rests on the fitted dose curve; in most records, active means well fitted curve in the direction sought with a large enough effect; inactive means no such curve, though single readings can be large or run the other way.

target: Uracil-DNA glycosylase (Escherichia coli (strain K12)) (UniProt P12295); test: Confirmatory (Round 2) qHTS assay for inhibitors of Activation Induced Cytidine Deaminase (AID): UDG counterscreen signal; details: FRET fluorescence, 4 h; series mostly up to 78.4 µM
Description: Assay Provider (PI) Patricia Gearhart Ph.D. National Institute on Aging National Institute of Health (NIH), Bethesda, MD Assay Provider (PI) Rahul Kohli Ph.D. Perelman School of Medicine University of Pennsylvania, Philadelphia, PA Activation-Induced Deaminase (AID) is a cytosine deaminase which converts cytosine into uracil within stretches of ssDNA. The presence of uracil in DNA initiates a cascade of mutagenic DNA repair to introduce point mutations and DNA double strand breaks. Specific targeting of AID to the immunoglobulin heavy chain loci (Igh) promotes mutagenesis in the antibody variable region for somatic hypermutation (SHM) or switch regions leading to class switch recombination (CSR). However, AID also plays a role in accumulating unnecessary mutations across the genome. Mis-targeting of AID results in the initiation of tumor development and leads to greater drug resistance among cancer cells when continually expressed. To identify an AID inhibitor, a small molecule library will be screened in collaboration with NCATS core facility at NIH. To confirm biological function, inhibitors will be examined in an in vitro murine B-cell activation assay and subsequent secondary validation screens. Top molecules will be further screened to identify inhibitory efficacy against a wild type primary splenocytes assay. Using these approaches, we hope to identify a small molecule with great efficacy and low toxicity for use as a molecular probe to further characterize AID's intricacies, or even as a therapeutic. A FRET based analysis of cytosine deamination, was developed to identify potential inhibitors of AID catalytic activity. This screen has two signal output, Read 1 evaluates the AID inhibition response. The second readout (Read 2) evaluates UDG response and is uses as a counterscreen to exclude false positive inhibitors. Inhibition in AID and inactivity in the UDG signal is the desired outcome for this assay.
PROTOCOL TABLE SEQUENCE No. (e.g., 1, 2, 3, etc.); PARAMETER (e.g., Cells, Incubation, Reagent, etc.); VALUE; DESCRIPTION 1a; Reagent; 3 uL; [4/3x] 1 uM AID/2.67 U/mL UDG 1b; Reagent; 3 uL; 2 U/mL UDG 1c; Reagent; 3 uL; 1 uM AID 2a; Compound; 46 nL; Follow-up plates (0.64 uM - 10 mM) 2b; Control; 46 nL; ATA ([…] - 10 mM) 3; Time; 10 min; incubation at room temperature 4; Reagents; 1 uL; [4x] 250 nM DJC20 / 250 nM DJC23 [Substrate] 5; Time; 4 hr; incubation at room temperature 6; Reagent; 4 uL; [2x] 250 mM NaOH 7; Time; 15 sec; centrifuge at 1000 rpm 8; Time; 30 min; incubation at room temperature 9a; Detection; fluorescence (Read 1: AID); EnVision (PerkinElmer) plate reader, 540 excitation and 590 emission filters 9b; Detection; fluorescence (Read 2: UDG); EnVision (PerkinElmer) plate reader, 560 excitation and 665 emission filters NOTES (numbers refer to sequence above) 1a; Reagents were dispensed in a medium-binding black solid-bottom Greiner plates (789176F) using a BioRptr liquid dispenser. Dispense 3 uL of [4/3x] 1 uM AID (provided by Kohli lab) and [4/3x] 2 U/mL UDG (NEB M0280L) into columns 1, 2, 5 to 48. 1b; Dispense 3 uL of [4/3x] 2 U/mL UDG into column 3. 1c; Dispense 3 uL of [4/3x] 1 uM AID into column 4. 2a; Compound (7-points [uM]: 0.64; 3.2; 16; 80; 400; 2,000; 10,000; […]) double pin-transferred (Dip Factor = 2) using the Kalypsys (Wako USA) pintool equipped with a 1536 pinhead for a final concentration range of 7.32 nM - 114 uM. 2b; 10 mM Aurintricarboxylic Acid (Sigma A1895) (ATA, 8-point, n = 2, 1:2.5 dilution in column 2) double pin-transferred (Dip Factor = 2) using the Kalypsys (Wako USA) pintool equipped with a 1536 pinhead for a [final] range of 186 nM - 114 uM. 3; Room temperature incubation. 4; Dispense 1 uL of substrate mixture from the Kohli lab [4x] […] DJC20 and [4x] 250 nM DJC23 into columns 1 to 48 . 5; Room temperature incubation. 6; Dispense 4 uL of substrate mixture [2x] 250 mM NaOH into columns 1 to 48. 7; Centrifugation step to remove bubbles. […]

Compound | Potency
O=c1cc2nc(-c3ccccc3)nc(SCCN3CCC(F)(F)CC3)n2[nH]1 | inactive
O=C(O)C1=CC(=C(c2ccc(O)c(C(=O)O)c2)c2ccc(O)c(C(=O)O)c2)C=CC1=O | 31.6 µM (active)
Cc1noc(C)c1CCSc1nc(-c2ccccc2)nc2cc(=O)[nH]n12 | inactive
O=c1cc2nc(-c3ccccc3)nc(SCCOCCOc3ccccc3)n2[nH]1 | inactive
Cn1ccnc1CCSc1nc(-c2ccccc2)nc2cc(=O)[nH]n12 | inactive
O=c1cc2nc(-c3ccccc3)nc(SCCCn3ccnc3)n2[nH]1 | inactive
CN1CCN(CCCSc2nc(-c3ccccc3)nc3cc(=O)[nH]n23)CC1 | inactive
COc1ccccc1OCCSc1nc(-c2ccc(C(C)(C)C)cc2)nc2cc(=O)[nH]n12 | inactive
O=c1cc2nc(-c3ccccc3)nc(SCCCc3ccncc3)n2[nH]1 | inactive
CC(C)c1ccc2c(c1)c(SC(C)(C)C)c(CC(C)(C)C(=O)O)n2Cc1ccc(Cl)cc1 | inactive
